S2 tox – Viability Counterscreen for Primary qHTS for Inhibitors of ATXN expression; S2 cells (HEK-293 line with an ATXN2-luciferase reporter) viability, CellTiter-Fluor protease fluorescence, 24 h; AID 651635, 2014; 400,000 compounds, 0.49% hits; Potency, µM (top dose mostly 56.7 µM), most hits filed as cytotoxic; note: nearly all actives have a fitted effect of over 40% in size
ATXN2 expr inh – Primary qHTS for Inhibitors of ATXN expression | HEK-293 ATXN2-luciferase reporter, luminescence, 24 h | Potency, µM (series often up to 57 µM), for inactives: top-dose activity change, negative = inhibition, actives largely listed as inhibitors | 360,000 compounds, 0.72% hits | AID 1745845, 2022; note: % is set by controls: 0 for no effect and ±100 for the full control effect; nearly all actives have a fitted effect of over 55% in size
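qHTS (up to 57 uM final) was run with 24 h compound exposure of reporter cells at 37 °C. Each well was multiplexed: SteadyGlo luminescence measured ATXN2-luciferase expression after a fluorogenic Gly-Phe-AFC viability readout (25 uM final).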
TGFb SMAD3 inh – qHTS for Inhibitors of TGF-b; HepG2 CAGA-GFP TGF-b/SMAD3 reporter, GFP fluorescence, 18 h; TGF-beta stimulated, 500 pg/mL final; Potency, µM (doses to about 46.1 µM), for inactives: top-dose activity, negative = inhibition, most hits filed as inhibitors; 410,000 compounds, 1.2% hits; AID 588855, 2011; note: % is set by controls: 0 for no effect and ±100 for the full control effect; nearly all actives have a fitted effect of over 65% in size
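HEPG2 CAGA-GFP, 1000 cells/well; 2 h settle, 37 C; cpd via pin tool; TGF-b 500 pg/mL final; 18 h, 37 C; GFP imaging ex488/em500-530; %Activity normalised to -TGF-b and +DMSO controls; CRC fit, curve class.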
TDP1 cell CPT – qHTS for Inhibitors of human tyrosyl-DNA phosphodiesterase 1 (TDP1): qHTS in cells in presence of CPT; chicken DT40 Tdp1-/-;hTDP1 cells + 20 nM CPT, ATP luminescence, 48 h; Potency, µM (highest dose often 46.2 µM), for the others: top-dose activity change, negative = growth inhibition, most hits filed as inhibitors; 420,000 compounds, 12% hits; AID 686979, 2013; note: % is set by controls: 0 for no effect and ±100 for the full control effect; nearly all actives have a fitted effect of over 55% in size
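Chicken DT40 Tdp1-/- cells complemented with human TDP1, 400 cells/well, exposed to compounds plus 20 nM camptothecin for at least 48 h at 37 C; viability read as ATP content by CellTiter-Glo luminescence.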
TDP1 cell noCPT – qHTS for Inhibitors of human tyrosyl-DNA phosphodiesterase 1 (TDP1): qHTS in cells in absence of CPT | Potency, µM (titrated, usually from 46.2 µM), inactives show at the top dose activity change, negative = growth inhibition, hits mostly inhibitors | AID 686978, 2013 | 420,000 compounds, 15% hits | DT40 Tdp1-/- hTDP1 cells, no CPT, ATP luminescence, 48 h; note: % is set by controls: 0 for no effect and ±100 for the full control effect; nearly all actives have a fitted effect of over 55% in size
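Luminescent ATP content (CellTiter-Glo) served as the growth readout. Knockout chicken DT40 cells expressing human TDP1 were exposed to compounds without camptothecin for a minimum 48 hr at 37 °C.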
HepG2 tox – qHTS for Inhibitors of TGF-b: Cytotox Counterscreen; Potency, µM (top dose mostly 46.1 µM), for inactives: at the highest dose activity change, negative = cytotoxicity, most hits filed as cytotoxic; 410,000 compounds, 0.76% hits; AID 588856, 2011; HepG2 CAGA-GFP viability, ATP luminescence, 18 h
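HepG2 CAGA-GFP cells (1000/well, DMEM with 1% FBS) received compound, then TGF-beta at 500 pg/mL final, and were incubated 18 hours at 37 degrees C. Viability was read by CellTiter-Glo luminescence. Media-only wells were set as complete cell-killing and DMSO as no toxicity.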
Active calls of the source: *; i = inactive; ? = inconclusive; nt = no result shown; [ ] = remark or other dose. An excerpt weighted towards active compounds, which were near 17% of everything screened. Calls come from the whole dose curve; as a rule, active = well fitted curve in the direction sought with a large enough effect; inconclusive = small, poorly fitted or top-dose-only effect, or another doubt; inactive = no such curve, though single readings can be large; an effect the other way counts as inactive or inconclusive. Potency is the fitted concentration of half-maximal effect.

SMILES	S2 tox	ATXN2 expr inh	TGFb SMAD3 inh	TDP1 cell CPT	TDP1 cell noCPT	HepG2 tox
COc1ccc(S(=O)(=O)N2CCCCC2)cc1NC(=O)c1ccc(Cl)nc1	i	4%	7%	?	-14%	0%
CC(C)c1csc(CN2CCC(CO)(Cc3cccc(F)c3)CC2)n1	i	-14%	1%	?	23µM*	-2%
c1ccc2[nH]c(CSc3nc4ccccc4s3)nc2c1	i	19%	-13%	?	15µM*	-1%
CCCN1C(=O)SC(CC(=O)Nc2ccccc2)C1=O (stereo not given)	?	0%	0%	23µM*	?	-1%
COc1ccccc1CNC(=O)CCCn1c(=O)c2ccccc2n(Cc2ccc(C)cc2)c1=O	i	-6%	-5%	?	?	4%
Cc1ccc(S(=O)(=O)NCCC(=O)Nc2ccc(Cl)c(Cl)c2)cc1	i	-4%	-18%	?	16µM*	-7%
Cc1csc(SCC(=O)Nc2ccccc2[N+](=O)[O-])n1	nt	-11%	-16%	-7%	-15%	-1%
COCCNC(=O)CSc1cn(CC(=O)N2CCCCCC2)c2ccccc12	nt	nt	?	?	0.52µM*	-18%
O=C(NCC1Cc2cc(-c3cnc4ccccc4c3)cc(F)c2O1)c1cnsn1 (stereo not given)	?	nt	nt	?	-19%	nt
O=C(NC1CCN(Cc2ccc(Cl)cc2)CC1)c1cn(-c2ccccc2)nc1-c1cccnc1	i	-23%	?	16µM*	?	-28%
O=C(CSc1nc(=O)[nH]c2c1CCCC2)Nc1cc(C(F)(F)F)cc(C(F)(F)F)c1	i	-7%	-24%	18µM*	23µM*	-7%
COc1ccc(NC(=O)C(C/C=C(/C)Cl)C(C)=O)cc1 (stereo not given)	i	4%	?	?	?	-35%
Cc1ccc(NC(=S)N(CCCN(C)C)Cc2cc3cc4c(cc3[nH]c2=O)OCO4)cc1	i	-3%	-2%	2%	-5%	0%
Cc1nnc(SC(C)C#N)n1-c1ccccc1 (stereo not given)	i	6%	2%	1%	-6%	-2%
Cn1c(SCc2ccccc2F)nnc1-c1ccccn1	i	nt	-1%	-18%	?	-6%
O=S(=O)(NC1CCN(S(=O)(=O)c2c(F)cccc2F)C1)c1ccc2c(c1)OCCO2 (stereo not given)	?	-15%	?	nt	nt	-27%
CCCCNC(=O)C(CC)Sc1nnc(-c2cccc(F)c2)c(-c2cccc(F)c2)n1 (stereo not given)	nt	nt	18%	16µM*	?	4%
COc1cc2ccccc2cc1C(=O)Nc1ccccc1N1CCCC1	i	-7%	0%	?	?	-3%
CCOC(=O)N1CCN([N+]([O-])=NOc2ccc([N+](=O)[O-])cc2C#N)CC1	nt	8%	nt	nt	nt	nt
CCCCCC(=O)N1C[C@@H](O)[C@H](n2cc(COC(=O)c3ccccc3)nn2)C[C@@H]1c1ccc(C)cc1	i	0%	-2%	-3%	5%	-23%
COC(=O)C1=CN(c2cccc(OCc3ccccc3)c2)C(N)=C(C#N)C1c1cccc(F)c1 (stereo not given)	nt	nt	nt	13µM*	23µM*	nt
CCOC(=O)C1(C)CCN1C(=O)CSc1ccccc1 (stereo not given)	i	10%	3%	-3%	3%	-5%
Cc1ccccc1N1CCN(c2ccccc2NC(=O)/C=C\C(=O)O)CC1	i	-5%	2%	16µM*	?	1%
O=C(O)c1cccc2c1C(=O)N(Cc1ccccc1)C2	i	-3%	-1%	6%	10%	0%
O=C(Oc1cccc(/C=N/Nc2nc(Nc3ccccc3)nc(N3CCOCC3)n2)c1)c1ccco1	i	-6%	1%	21µM*	23µM*	-48%
SMILES	S2 tox	ATXN2 expr inh	TGFb SMAD3 inh	TDP1 cell CPT	TDP1 cell noCPT	HepG2 tox
Cc1ccc(C2=NN(C(=O)CSc3nccn3C)C(c3ccco3)C2)cc1 (stereo not given)	i	-10%	-11%	21µM*	21µM*	-1%
COc1cc(C2Nc3ccc4ncccc4c3C3=C2C(=O)CCC3)cc(OC)c1OC (stereo not given)	i	nt	-19%	?	?	-16%
CCOC(=O)Cn1nc(C)c(NC(=O)COc2ccc(Cl)cc2C)c1C	i	-26%	?	9.2µM*	8.2µM*	-58%
CCC(=O)N1CCN(c2nc3ccccc3s2)CC1	i	5%	-11%	-20%	?	10%
COc1ccc2cccc(CCNC(C)=O)c2c1	i	7%	nt	nt	nt	nt
COc1ccccc1NC(=O)c1cc2c(n(-c3ccc(C)cc3)c1=O)CC(C)(C)CC2=O	i	2%	3%	-23%	5%	6%
C[C@H]1COc2cccc(N3CCC[C@H]3CO)c2S(=O)(=O)N1	i	4%	nt	-2%	-13%	nt
CC1(c2ccccc2)NC(=O)N(CC(=O)Nc2ccc(N3CCOCC3)cc2)C1=O (stereo not given)	i	-5%	-2%	?	13%	-21%
COC(=O)c1ccc(-n2c(/C=C\c3cccc(Br)c3)nc3ccccc3c2=O)cc1	nt	nt	-21%	5.2µM*	2.9µM*	-28%
CCNC(=O)CC1C(=O)N(c2ccc(C)cc2)C(=O)N1Cc1ccc(C)cc1 (stereo not given)	i	-2%	-17%	-6%	3%	-15%
Cc1ccc(-n2c(SCc3cccc(F)c3)nc3[nH]ncc3c2=O)cc1C	?	-14%	?	21µM*	21µM*	20µM*
COc1ccc(CCNC(=O)CSc2nc(-c3ccc(F)cc3)cc(C(F)(F)F)n2)cc1OC	i	-3%	12%	18µM*	?	-5%

From PubChem
